The whole screen tested about 320,000 compounds, of which about 22,000 (6.9%) were called active. About 27% were inconclusive and are not listed. For the sample, actives were picked, then their nearest neighbours and some compounds at random. A number with no mark means an inactive call. Calls come from the whole dose curve; as a rule, active = well fitted inhibition curve with a large enough effect; inconclusive = small, poorly fitted or top-dose-only effect, or another doubt; inactive = no such curve, though single readings can be large or run the other way.
% is set by controls: 0 for no effect and ±100 for the full control effect; potency is the fitted concentration of half-maximal effect.

A short description of this test: Primary qHTS for delayed death inhibitors of the malarial parasite plastid, 96 hour incubation. Particulars: P. falciparum luciferase reporter growth; series mostly up to 28.7 µM; activity change, negative = inhibition: at the top concentration. The essentials:
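Parasite growth measured via integrated firefly luciferase reporter in P. falciparum. Infected erythrocytes at 2% hematocrit, 0.05% parasitemia final were treated 96 hours at 37 C under 5% CO2, and luminescence was read.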
As to `CC(NCC(=O)Nc1cc(Cl)cc(Cl)c1)c1ccccc1` (stereo not given), the “activity change, negative = inhibition” value was -15.4%.
Same read-out and setting: with `CCOc1ccc(S(=O)(=O)Nc2ccc(C(=O)NCCCN3CCCC3=O)cc2)cc1` the figure was -11.4%; with `COc1ccc(N2CCN(C(=O)CSc3ncnc4c3cnn4-c3ccc(OC)cc3)CC2)cc1`, -5.18%; with `C/C(=N\NC(N)=S)c1cccnc1`, 22.1%.
As for `Cc1nc(SCC(=O)NC2CCCCC2C)c(C#N)c(C)c1C` (stereo not given), the “activity change, negative = inhibition” value was -0.344%.
With `O=C(CSc1nnnn1C1CCCC1)N1CCCCC1`, the Potency is 0.586 µM (active).
Consider `CC(C)(CNC(=O)c1ccc(Cl)c(S(=O)(=O)N2CCc3ccccc3C2)c1)N1CCOCC1`, for which the Potency is 7.38 µM (active).
As to `O=C(NCc1ccccc1Cl)C1CCC(CNc2c(N3CCCCC3)c(=O)c2=O)CC1` (stereo not given), the Potency is 10.4 µM (active).
With `Cc1cccc(C(=O)N2CCCC(Nc3ccc(C(C)C)cc3)C2)n1` (stereo not given), the “activity change, negative = inhibition” value is 25.2%.
Still for that read-out and setting: in the case of `COc1cccc(C2CC(c3ccccc3)=NN2S(=O)(=O)c2ccccc2)c1OC` (stereo not given) it was -2.15%; in that of `CC1=C(C(N)=O)C(c2ccc(F)cc2)n2nc(CCCO)nc2N1` (stereo not given), 28.2%.
Still for that read-out and setting: with `Cc1cc(-n2nc(C)cc2C)n2ncc(-c3ccccc3)c2n1` the figure was 0%.
Consider `Cc1ccc(NC(=O)Nc2nnc(-c3ccncc3)s2)cc1`, for which the Potency is 9.28 µM (active).
Consider `CN(C(=O)COc1ccccc1)c1nnc(-c2ccncc2)s1`, for which the Potency is 4.15 µM (active).
`Cc1cc(NC(=O)CSCc2nc(-c3cccc(Cl)c3)oc2C)no1`: the Potency was 11.7 µM (active).
Regarding `CCOc1cc(/C=C2\C(=N)N3N=C(C)SC3=NC2=O)ccc1OCCOc1ccccc1`, the “activity change, negative = inhibition” value was 5.34%.
On to `Cc1ccc(S(=O)(=O)/N=C(\N)c2ccc(F)cc2)cc1`, for which the “activity change, negative = inhibition” value was 20.4%.
Still for that read-out and setting: in the case of `COCCN1C(=O)N(c2ccc(Cl)cc2)C(=O)C1CC(=O)Nc1cc(OC)cc(OC)c1` (stereo not given) it was -17%; in that of `O=C(O)c1ccccc1OCc1ccccc1Cl`, 1.98%; in that of `O=C(CCc1c[nH]c2ccccc12)NCCOc1ccccc1`, 17.4%.
Consider `C/C=C/C(=O)OCc1csc(CC(=O)Nc2ccccc2C)n1`, for which the “activity change, negative = inhibition” value is -7.19%.
Turning to `Cc1ccc(-c2cc(=O)c3ccc(F)cc3[nH]2)cc1`, the Potency is 2.94 µM (active).
As to `Cc1c(C(=O)N2CCCc3ccccc32)sc2nc(-c3ccccc3)cn12`, the “activity change, negative = inhibition” value was -10.5%.
On the same count and under the same terms, with `Cc1cc(C)c(S(=O)(=O)Nc2c(C)n(C)n(-c3ccccc3)c2=O)cc1[N+](=O)[O-]` the figure was -2.69%; with `CCc1nc2sc(C(=O)O)c(N)c2c2c1CCCC2`, -8.46%.
With `COc1cc(C(=O)OCC(=O)N(CC(C)C)C2CCS(=O)(=O)C2)ccc1OCC(C)C` (stereo not given), the “activity change, negative = inhibition” value is -6.25%.
On the same count and under the same terms, in the case of `S=C(NCc1ccco1)Nc1ccc2c(c1)OCCO2` it was -0.369%; in that of `COC(=O)C1CCN(C(=O)NC2CC(=O)N(c3ccc4c(c3)OCCO4)C2)CC1` (stereo not given), 15.2%; in that of `O=C(COC(=O)Cn1cnc2ccccc2c1=O)NCc1ccccc1Cl`, 61.1%.
Same read-out and setting: with `O=C(CNC(=O)c1ccccc1F)c1ccc(Br)cc1` the figure was 68.4%; with `CCOC(=O)C(C)N(c1ccccc1Cl)S(C)(=O)=O` (stereo not given), 7.23%; with `Cc1ccc(OCC(=O)NCCCNC(=O)c2ccco2)cc1C`, 0.751%.
For `CCCCN1C(=O)/C(=C/C=C2/C=Cc3ccccc3N2CC)SC1=S`, the Potency is 0.117 µM (active).
With `COc1ccc(CC(=O)Nc2ccc3c(c2)CCC3)cc1S(=O)(=O)N1CCOCC1`, the “activity change, negative = inhibition” value is 0%.
Turning to `CN1C(=O)C2(OCCCO2)c2cc(Cl)ccc21`, the “activity change, negative = inhibition” value was -11.2%.
Still for that read-out and setting: in the case of `Cc1ccc(NC(=O)CN2CCc3ccccc3C2)cc1` it was 21.5%.
In the case of `O=C(Cc1c[nH]c2ccccc12)OCCOC(=O)Cc1c[nH]c2ccccc12`, the Potency was 5.22 µM (active).
For `Cc1ccc(-c2cc(=O)c3ccc(Cl)cc3[nH]2)cc1`, the “activity change, negative = inhibition” value was 9.72%.
As to `COc1ccc(CC(=O)NCC(=O)N/N=C/c2cc(Br)ccc2OC)cc1`, the “activity change, negative = inhibition” value was -8.14%.
Same read-out and setting: with `O=C(NCc1cccc(Cl)c1)C1=CC=CN2CCS(=O)(=O)N=C12` the figure was -17.2%; with `COCCOC(=O)C1=C(C)NC(=O)NC1c1ccc(Cl)cc1` (stereo not given), 10.3%; with `COCC(=O)N1CCc2ccc(NC(=O)c3ccccc3Cl)cc2C1`, -37.8%.
On the same count and under the same terms, in the case of `CC(C)C[C@H](NC(=O)C1CCC(CNC(=O)[C@@H]2CCCN2C(=O)OC(C)(C)C)CC1)C(=O)O` (stereo not given in full) it was 2.05%; in that of `CCCn1c(N)c(C(=O)CSc2nc3ccccc3c(=O)n2-c2ccc(OC)cc2)c(=O)[nH]c1=O`, 76.7%.
On to `COc1cc2ccccc2cc1C(=O)Nc1nc(C)c(C(C)=O)s1`, for which the “activity change, negative = inhibition” value was 167%.
On the same count and under the same terms, in the case of `COc1ccc(C(=O)CCC(=O)Nc2cccnc2)c(OC)c1` it was 7.01%; in that of `Cc1noc(C)c1CCC(=O)O`, 2.96%; in that of `CCOC(=O)C1(Cc2ccccc2C)CCCN(S(C)(=O)=O)C1` (stereo not given), -32.4%.
For the molecule `CCOc1ccc(S(=O)(=O)N2CCCCC2)cc1NC(=O)CN1CCCC1c1cccs1` (stereo not given), the Potency was 4.65 µM (active).
In the case of `CCOC(=O)C1(Cc2cccc(OC)c2)CCN(C(C)CC(C)(C)O)CC1` (stereo not given), the “activity change, negative = inhibition” value was 41.4%.
For the molecule `CCC(=O)N(C)C(c1ccccc1Cl)c1nnnn1-c1c(C)cccc1C` (stereo not given), the Potency is 9.28 µM (active).
For the molecule `Cc1nn(-c2ccccc2)c(=O)c2noc(C)c12`, the “activity change, negative = inhibition” value is 24.6%.
Still for that read-out and setting: in the case of `O=C(O)c1ccc(Cn2c(=S)[nH]c3cc(Cl)ccc3c2=O)cc1` it was 20.1%; in that of `COc1ccc(CCNC(=O)C2CCCN2C(=O)Nc2ccccc2)cc1OC` (stereo not given), -9.5%.
Still for that read-out and setting: in the case of `COc1cccc(-c2nc(CS(=O)CC(=O)NCc3ccc(F)cc3)c(C)o2)c1` (stereo not given) it was -21.6%.
With `CC(C)Oc1ccc(CCc2n[nH]c(=S)n2Cc2ccccc2)cc1`, the Potency was 2.08 µM (active).
As to `Cc1ccc(S(=O)(=O)NNC(=O)/C=C/c2cccc(F)c2)cc1`, the “activity change, negative = inhibition” value is 1.02%.
For the molecule `CCOC(=O)Cn1c(CN(Cc2ccccc2)Cc2ccccc2)nc2c1c(=O)[nH]c(=O)n2C`, the Potency is 3.29 µM (active).
In the case of `Cc1cc(Cl)ccc1OCCCC(=O)Nc1cccc(-n2cnnn2)c1`, the “activity change, negative = inhibition” value was -2.68%.
Same read-out and setting: with `OC(CNC1CCCC1)COc1ccc(F)cc1` (stereo not given) the figure was -2.07%.
For the molecule `N#Cc1cccc(OC(=O)c2ccc3c(=O)n4c(nc3c2)CCC4)c1`, the “activity change, negative = inhibition” value is 47.2%.
Still for that read-out and setting: in the case of `COc1ccc(-c2nn(-c3ccccc3)cc2C(=O)Nc2nccs2)cc1OC` it was -1.92%.
On the same count and under the same terms, in the case of `O=S(=O)(NCc1cccnc1)c1ccc(Cl)nc1` it was 69.2%.
With `O=C(COC(=O)Cc1c[nH]c2ccccc12)NCCc1ccccc1`, the “activity change, negative = inhibition” value was 15.9%.
The same measure, in the same setting: in the case of `O=C1NN(c2ccccc2)C(=O)/C1=C/c1ccc(-c2cccc(C(=O)O)c2)o1` it was -0.0242%; in that of `COc1ccc(CNC(=O)CCC(=O)Nc2nnc(C(C)C)s2)cc1`, 0%.
For `COc1cc(OC)cc(C(=O)NCCSCc2ccc(Cl)cc2)c1`, the “activity change, negative = inhibition” value is 15.3%.
Consider `CCOC(=O)C1(Cc2cccc(OC)c2)CCN(Cc2csc(C(C)=O)c2)CC1`, for which the “activity change, negative = inhibition” value was 20.7%.
Same read-out and setting: in the case of `COc1ccc(-c2c(NC(=O)c3ccco3)oc3ccc(Cl)cc3c2=O)cc1` it was -23.7%; in that of `CCCc1cc(=O)[nH]c(SCC(=O)N2C(C)CCCC2C)n1` (stereo not given), 5.23%.
